Reference: PubChem BioAssay (NCATS)
Results filed as inconclusive are left out. Calls of active or inactive are those of the source. Calls come from the whole dose curve; as a rule, active = well fitted curve in the direction sought with a large enough effect; inconclusive = small, poorly fitted or top-dose-only effect, or another doubt; inactive = no such curve, though single readings can be large; an effect the other way counts as inactive or inconclusive.

Key:
MCC-13 = assay: qHTS assay to identify novel small-molecules to repurpose for Merkel cell carcinoma treatment (AID 1296009); settings: MCC and control cell lines, CellTiter-Glo viability, 72 h; series mostly up to 46 µM; note: nearly all actives have a fitted effect of over 60% in size
Outline: (§1)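 After compound transfer in DMSO, plates were kept 72 hr at 37 degree celsius. Luminescent ATP signal from CellTiter-Glo served as viability measure, normalized against DMSO and no-cell controls.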

MCC-26 = assay: as above; settings: MCC and control cell lines, CellTiter-Glo viability, 72 h; series mostly up to 46 µM
Outline: as §1

MKL-1 = assay: as above; settings: MCC and control cell lines, CellTiter-Glo viability, 72 h; series mostly up to 46 µM
Outline: as §1

MKL-2 = assay: as above; settings: MCC and control cell lines, CellTiter-Glo viability, 72 h; series mostly up to 46 µM
Outline: as §1

UISO = assay: as above; settings: MCC and control cell lines, CellTiter-Glo viability, 72 h; series mostly up to 46 µM
Outline: as §1

WaGa = assay: as above; settings: MCC and control cell lines, CellTiter-Glo viability, 72 h; series mostly up to 46 µM
Outline: as §1

C33A = assay: Primary qHTS to identify gynecologic anti-cancer compounds using libraries of approved drugs and bioactive compounds (AID 1345084); settings: Gynecologic cancer cell panel viability, ATPlite luminescence, 48 h; series mostly up to 57.5 µM; note: nearly all actives have a fitted effect of over 55% in size
Outline: (§2)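 48 h compound exposure at 37 C, 5% CO2; five-point qHTS. ATPlite luminescence readout of cell ATP.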

CAOV3 = assay: as above; settings: Gynecologic cancer cell panel viability, ATPlite luminescence, 48 h; series mostly up to 57.5 µM
Outline: as §2

CASKI = assay: as above; settings: Gynecologic cancer cell panel viability, ATPlite luminescence, 48 h; series mostly up to 57.5 µM
Outline: as §2

Es-2 = assay: as above; settings: Gynecologic cancer cell panel viability, ATPlite luminescence, 48 h; series mostly up to 57.5 µM
Outline: as §2

HeLa = assay: as above; settings: Gynecologic cancer cell panel viability, ATPlite luminescence, 48 h; series mostly up to 57.5 µM
Outline: as §2

Hek293T = assay: as above; settings: Gynecologic cancer cell panel viability, ATPlite luminescence, 48 h, control line for the selectivity index; series mostly up to 57.5 µM
Outline: as §2

JEG-3 = assay: as above; settings: Gynecologic cancer cell panel viability, ATPlite luminescence, 48 h; series mostly up to 57.5 µM
Outline: as §2

OV90 = assay: as above; settings: Gynecologic cancer cell panel viability, ATPlite luminescence, 48 h; series mostly up to 57.5 µM
Outline: as §2

PA-1 = assay: as above; settings: Gynecologic cancer cell panel viability, ATPlite luminescence, 48 h; series mostly up to 57.5 µM
Outline: as §2

SKOV3 = assay: as above; settings: Gynecologic cancer cell panel viability, ATPlite luminescence, 48 h; series mostly up to 57.5 µM
Outline: as §2

Tov-21-G = assay: as above; settings: Gynecologic cancer cell panel viability, ATPlite luminescence, 48 h; series mostly up to 57.5 µM
Outline: as §2

Tov112D = assay: as above; settings: Gynecologic cancer cell panel viability, ATPlite luminescence, 48 h; series mostly up to 57.5 µM
Outline: as §2

[1] = Drug repurposing screens with cells derived from glioblastoma tumor samples (AID 1345199); settings: GBM patient neurospheres viability, ATP luminescence, 48 h; note: nearly all actives have a fitted effect of over 40% in size
Outline: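 Four patient lines of CD133+ GBM neurospheres were screened at several concentrations; hits were retested in those lines plus three slower-growing GBM lines, using 48-hour treatment and ATP-based viability.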

[2] = at 45.9 µM (top of the series), tumour line B
[3] = at 45.9 µM (top of the series), tumour line D
[4] = at 46 µM (top of the series), tumour line A
[5] = at 46.1 µM (top of the series), tumour line C
% is set by controls: 0 for no effect and ±100 for the full control effect.

CN1C(C)(C)CCCC1(C)C
inactive: outcome (MCC-13) | outcome (MCC-26) | outcome (MKL-1) | outcome (MKL-2) | outcome (UISO) | outcome (WaGa) | outcome (C33A) | outcome (CAOV3) | outcome (CASKI) | outcome (Es-2) | outcome (HeLa) | outcome (Hek293T) | outcome (JEG-3) | Potency (OV90) | outcome (PA-1) | outcome (SKOV3) | outcome (Tov-21-G) | outcome (Tov112D) | activity, negative = cell killing [1, 2] -6.99% | activity, negative = cell killing [1, 3] 3.96% | activity, negative = cell killing [1, 4] -29.4% | activity, negative = cell killing [1, 5] -8.74%

Nc1ccncc1N
inactive: outcome (MCC-13) | outcome (MCC-26) | outcome (MKL-1) | outcome (MKL-2) | outcome (UISO) | outcome (WaGa) | outcome (C33A) | outcome (CAOV3) | outcome (CASKI) | outcome (Es-2) | outcome (HeLa) | outcome (Hek293T) | outcome (JEG-3) | Potency (OV90) | outcome (PA-1) | outcome (SKOV3) | outcome (Tov-21-G) | outcome (Tov112D) | activity, negative = cell killing [1, 2] -7.35% | activity, negative = cell killing [1, 3] -6.96% | activity, negative = cell killing [1, 4] -18.3% | activity, negative = cell killing [1, 5] -14.3%

CCN(CC)S(=O)(=O)c1ccc(C(=O)O)cc1
inactive: outcome (MCC-13) | outcome (MCC-26) | outcome (MKL-1) | outcome (MKL-2) | outcome (UISO) | outcome (WaGa) | outcome (C33A) | outcome (CAOV3) | outcome (CASKI) | outcome (Es-2) | outcome (HeLa) | outcome (Hek293T) | outcome (JEG-3) | Potency (OV90) | outcome (PA-1) | outcome (SKOV3) | outcome (Tov-21-G) | outcome (Tov112D) | activity, negative = cell killing [1, 2] -12.2% | activity, negative = cell killing [1, 3] -3.35% | activity, negative = cell killing [1, 4] -16.8% | activity, negative = cell killing [1, 5] -15.2%

NC(=O)CCCCC1CCSS1 (stereo not drawn)
inactive: outcome (MCC-13) | outcome (MCC-26) | outcome (MKL-1) | outcome (MKL-2) | outcome (UISO) | outcome (WaGa) | outcome (C33A) | outcome (CAOV3) | outcome (CASKI) | outcome (Es-2) | outcome (HeLa) | outcome (Hek293T) | outcome (JEG-3) | Potency (OV90) | outcome (PA-1) | outcome (SKOV3) | outcome (Tov-21-G) | outcome (Tov112D) | activity, negative = cell killing [1, 2] -3.9% | activity, negative = cell killing [1, 3] 6.2% | activity, negative = cell killing [1, 4] -23.7% | activity, negative = cell killing [1, 5] 2.37%

Nc1c2c(nc3c1CCC3)CCCC2
inactive: outcome (MCC-13) | outcome (MCC-26) | outcome (MKL-1) | outcome (MKL-2) | outcome (UISO) | outcome (WaGa) | outcome (C33A) | outcome (CAOV3) | outcome (CASKI) | outcome (Es-2) | outcome (HeLa) | outcome (Hek293T) | outcome (JEG-3) | Potency (OV90) | outcome (PA-1) | outcome (SKOV3) | outcome (Tov-21-G) | outcome (Tov112D) | activity, negative = cell killing [1, 2] -2.28% | activity, negative = cell killing [1, 3] -13.4% | activity, negative = cell killing [1, 5] -27.2%

C[C@]1(Cn2ccnn2)[C@H](C(=O)O)N2C(=O)C[C@H]2S1(=O)=O
inactive: outcome (MCC-13) | outcome (MCC-26) | outcome (MKL-1) | outcome (MKL-2) | outcome (UISO) | outcome (WaGa) | outcome (C33A) | outcome (CAOV3) | outcome (CASKI) | outcome (Es-2) | outcome (HeLa) | outcome (Hek293T) | outcome (JEG-3) | Potency (OV90) | outcome (PA-1) | outcome (SKOV3) | outcome (Tov-21-G) | outcome (Tov112D) | activity, negative = cell killing [1, 2] -6.98% | activity, negative = cell killing [1, 3] -15.1% | activity, negative = cell killing [1, 4] -24.4% | activity, negative = cell killing [1, 5] -1.25%

CC(C)CCCC(C)CCCC(C)CCCCC(C)CCCC(C)CCCC(C)C (stereo not drawn)
inactive: outcome (MCC-13) | outcome (MCC-26) | outcome (MKL-1) | outcome (MKL-2) | outcome (UISO) | outcome (WaGa) | outcome (C33A) | outcome (CAOV3) | outcome (CASKI) | outcome (Es-2) | outcome (HeLa) | outcome (Hek293T) | outcome (JEG-3) | Potency (OV90) | outcome (PA-1) | outcome (SKOV3) | outcome (Tov-21-G) | outcome (Tov112D) | activity, negative = cell killing [1, 2] 2.81% | activity, negative = cell killing [1, 3] 2.23% | activity, negative = cell killing [1, 4] -12.7% | activity, negative = cell killing [1, 5] 8.73%
